Records with an inconclusive call do not appear. A call without a number means that no potency is given here. Activity calls are given as the source filed them. The call rests on the fitted dose curve; in most records, active means well fitted curve in the direction sought with a large enough effect; inconclusive means small, poorly fitted or top-dose-only effect, or another doubt; inactive means no such curve, though single readings can be large or run the other way.
Target: Lysine-specific histone demethylase 1A (Homo sapiens) (UniProt O60341)
Assay: qHTS Assay for Inhibitors of Human Jumonji Domain Containing 2E (JMJD2E): Counterscreen with LSD1
Details: Amplex Red/HRP fluorescence; series mostly up to 57.1 µM
From the text: The fine interplay among methylation states of several lysine residues on the tails of histone proteins is a major determinant of the transcriptional state of the associated DNA coding regions and is commonly referred to as the histone code. Histone lysine demethylases catalyze the removal of methyl groups from methylated lysine sidechains on histones H3 and H4, thus antagonizing the reactions catalyzed by histone lysine methyltransferases. […] In search for novel inhibitors of JMJD2E demethylase, a member of the largest set of histone demethylases belonging to the Fe(II) and 2-oxoglutarate oxygenase (2OG) superfamily, we performed a quantitative high-throughput screen (Inglese 2006) by using an assay which utilizes a trimethylated peptide substrate corresponding to a fragment of histone H3 (sequence ARKme3STGGK) with detection of the formaldehyde co-product in real time by a formaldehyde dehydrogenase (FDH) coupled reaction. FDH catalyzes oxidation of formaldehyde to formic acid with the concomitant reduction of the non-fluorescent beta-nicotinamide adenine dinucleotide hydrate (NAD+) cofactor to the fluorescent NADH co-product. Compounds that were validated hits were screened against the histone LSD1 histone demethylase. […] NIH Chemical Genomics Center [NCGC] NIH Molecular Libraries Probe Centers Network [MLPCN] MLPCN Grant: MH084681 Assay Submitter (PI): Udo Oppermann, Structural Genomics Consortium, University of Oxford
The assay was performed in a buffer containing 10 mM HEPES, Na pH 7.5, 5 mM MgCl2, 50 mM KCl, 0.01% Nonidet P-40, and 0.1% BSA. LSD1 was sourced from BPS Bioscience (Cat. No. 50100, San Diego, CA) and the substrate peptide was synthesized and purified by Tufts University Core Facilities (Boston, MA). Reagents (3 microL) containing either buffer-only (inhibited control) or LSD1 (120 nM) were dispensed into a 1,536-well Aurora black solid bottom cycloolefin plate (see Table 1 for protocol steps). Compounds (23 nL) were transferred via Kalypsys pintool equipped with a 1,536-pin array. The plate was incubated for 10 min at room temperature, followed by the addition of 1 microL 4 X substrate (10 mM HEPES, pH 7.5, 8 U/mL HRP, 800 µM Amplex Red, and 200 microM H3K4Me2 peptide [Sequence H-ARTXQTARKSTGGKAPRKQLA-NH2, where X = Nepsilon,Nepsilon-dimethyl-L-lysine]) to start the reaction. The plate was then centrifuged at 1,000 rpm for 15 seconds, and the fluorescence intensity was recorded on a ViewLux High-throughput CCD imager (Perkin-Elmer) using standard TAMRA optics (525 nm excitation and 598 nm emission). The plate was then incubated for 30 min at room temperature, and a second read on the ViewLux was performed. The fluorescence intensity difference over the 30 min was used to calculate the respective reaction rate for each well.

Row | Compound | Potency
1 | CN(C)CCCNC(=O)c1ccc(-c2cnc3c(O)ccc(C(=O)O)c3c2)cc1 | inactive
2 | O=C(O)c1ccnc2c(O)cccc12 | inactive
3 | NC(=O)c1ccnc2c(O)cccc12 | inactive
4 | O=C(O)c1ccc(O)c2ncc(-c3ccc(C(=O)N4CCNCC4)cc3)cc12 | inactive
5 | CN(C)CCCN1CCCN(C(=O)c2cccc(-c3cc(O)c4ncccc4c3)c2)C1 | 10.8 µM (active)
6 | CN1CCN(C(=O)c2ccc(-c3cnc4c(O)ccc(C(=O)O)c4c3)cc2)CC1 | inactive
7 | O=C(O)c1ccc(O)c2ncc(-c3ccc(N4CCOCC4)cc3)cc12 | inactive
8 | O=C(O)c1ccc(O)c2ncccc12 | inactive
9 | O=C(O)c1ccc(O)c2ncc(C3CCNCC3)cc12 | inactive
10 | O=C(O)c1ccc(O)c2ncc(-c3cccc(N4CCOCC4)c3)cc12 | inactive

Reference: PubChem BioAssay AID687009 (National Center for Advancing Translational Sciences (NCATS), 2013)
